This is a sample that favours compounds with a hit; in the whole collection about 3% have one here.
D3 ag: activates the human D3 dopamine receptor. P35462. D3R DiscoveRx beta-arrestin cells, luminescence, 90 min. max activation, %. 410,000 compounds, 0.58% hits; in the data active means max activation above about 30%
Target sequence (P35462 whole entry, looked up): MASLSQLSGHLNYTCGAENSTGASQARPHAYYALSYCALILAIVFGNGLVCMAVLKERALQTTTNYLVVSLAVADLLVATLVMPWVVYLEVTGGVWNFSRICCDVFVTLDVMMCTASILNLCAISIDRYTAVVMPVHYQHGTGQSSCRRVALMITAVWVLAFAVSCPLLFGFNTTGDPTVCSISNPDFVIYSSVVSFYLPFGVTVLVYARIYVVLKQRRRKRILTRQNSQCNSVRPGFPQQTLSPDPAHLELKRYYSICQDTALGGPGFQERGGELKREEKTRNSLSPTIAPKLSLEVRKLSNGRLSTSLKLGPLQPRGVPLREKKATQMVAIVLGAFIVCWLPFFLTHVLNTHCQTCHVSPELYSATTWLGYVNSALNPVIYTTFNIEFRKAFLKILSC
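Agonist-mode cell screen: cells plated at 1500/well and incubated overnight at 37 °C, then exposed to library compounds for 90 min at 37 °C. Detection reagent was added for 30–60 min at room temperature, and luminescence was read.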
D3 antag: D3 dopamine receptor (human) antagonism; AID 652054; D3R cells, DiscoveRx beta-arrestin luminescence, antagonist mode; stronger effect = lower value; 360,000 compounds, 2.5% hits; max response, negative = inhibition, %; in the data active means max response below about -50%; inconclusive means no clear call, values can overlap the other calls
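Cells expressing the human receptor were seeded at 1500 cells/well, incubated overnight at 37 degrees C in 5% CO2, then exposed to library compounds with dopamine controls for 90 minutes at 37 degrees C before luminescent detection.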
Nrf2 ARE act: activates Nrf2 signaling; AREc32 ARE-luciferase reporter (MCF7-derived line), luminescence, 24 h; Potency, µM (titrated, usually from 46.1 µM), actives largely listed as activators; 410,000 compounds, 0.31% hits; AID 624171; further: nearly all actives have a fitted effect of over 65% in size
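Cells of the AREc32 ARE-luciferase line are plated in OPTI-MEM containing 5% FBS and left overnight at 37 deg C. Compounds are pinned in, incubation continues 24 hr, and firefly luciferase signal is then measured.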
Glioma ERSR ind: induces the endoplasmic reticulum stress response in human glioma cells | U87-MG GRP78 promoter luciferase reporter, 16 h | Potency, µM, actives largely listed as activators | 420,000 compounds, 0.02% hits; further: series mostly up to about 76 µM; nearly all actives have a fitted effect of over 35% in size
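Stably transfected U87-MG human glioma cells carrying a GRP78-based luminescent sensor were seeded at 1000 cells/well, pin-dosed with compounds and incubated 16 h. Luciferase reagent was then added, and end-point luminescence was read after 10 min at room temperature.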
Large screens that a line does not name were inactive; ! = not active in a repeat. Unless noted, the call rests on the fitted dose curve; in most records, active means well fitted curve in the direction sought with a large enough effect; inconclusive means small, poorly fitted or top-dose-only effect, or another doubt; inactive means no such curve, though single readings can be large; an effect the other way counts as inactive or inconclusive.

C(=C\c1ccccc1)/CN1CCN(C(CCc2ccccc2)c2nnnn2C2CCCC2)CC1 (configuration not stated)	D3 antag -116
CCO[C@@H]1OC(C(=O)O)=C[C@H](C2CCCCC2)[C@H]1CCCO	D3 ag 35
CC(=O)Nc1ccc2c(c1)C(=Nc1ccc(C)cc1)c1ccccc1-2	Nrf2 ARE act 13µM
COc1cc(/C=C2\NC(=S)N(C)C2=O)ccc1O	none
COc1ccc(CN(CCN(C)C)c2ncccn2)cc1	none (no result: D3 antag, Nrf2 ARE act)
CC[C@H](C)[C@H](NC(=O)[C@H](CO)NC(=O)[C@H](CC(N)=O)NC(=O)[C@H](CC(C)C)NC(=O)[C@H](Cc1ccc(O)cc1)NC(=O)[C@H](CCCCN)NC(=O)[C@H](CCCCN)NC(=O)[C@@H](NC(=O)[C@H](C)NC(=O)[C@H](CCSC)NC(=O)[C@H](CCC(N)=O)NC(=O)[C@H](CCCCN)NC(=O)[C@H](CCCNC(=N)N)NC(=O)[C@H](CC(C)C)NC(=O)[C@H](CCCNC(=N)N)NC(=O)[C@@H](NC(=O)[C@H](Cc1ccc(O)cc1)NC(=O)[C@H](CC(N)=O)NC(=O)[C@H](CC(=O)O)NC(=O)[C@@H](NC(=O)[C@H](Cc1ccccc1)NC(=O)[C@@H](NC(=O)[C@H](C)NC(=O)[C@H](CC(=O)O)NC(=O)[C@H](CO)NC(=O)[C@@H](N)Cc1c[nH]cn1)C(C)C)[C@@H](C)O)[C@@H](C)O)C(C)C)C(=O)N[C@@H](CC(C)C)C(=O)N[C@@H](CC(N)=O)C(=O)O	none (no result: D3 ag, D3 antag, Nrf2 ARE act)
CC1(C)S[C@@H]2C(C(=O)O)NC(=O)N2C1C(=O)O (some centres not stated)	none (no result: D3 ag, D3 antag, Nrf2 ARE act)
CC1OC(CC(=O)O)CC2=C1C(=O)c1c(O)cccc1C2=O (configuration not stated)	D3 antag -94
Cc1ccccc1OC1(C)CCN(Cc2ccc(-c3ccccn3)cc2)C1 (configuration not stated)	D3 antag -75
COc1ccc(OCC2CN3C(CCC(C)C3c3ccc(Br)cc3)C(=O)O2)cc1 (configuration not stated)	none (no result: D3 ag, D3 antag, Nrf2 ARE act)
CN1/C(=C\C(=O)c2cccs2)Sc2ccccc21	Nrf2 ARE act 4µM
CC[n+]1ccnc2ccccc21	none (no result: D3 ag, D3 antag, Nrf2 ARE act)
COc1ccc(-c2c(-c3ccccc3OC)sc3ccccc23)cc1OC	none
CCC(C)NCCOCCOc1ccc(Cl)cc1Br (configuration not stated)	D3 antag -82.8
Fc1ccccc1CN1CCN(c2ncccn2)CC1	none
COc1ccccc1-c1cc(C(=O)NC(C)c2ccccc2)no1 (configuration not stated)	D3 antag -58
O=S(=O)(c1cccc(C(F)(F)F)c1)N(CCCN1CCOCC1)Cc1cccs1	D3 antag -79.9!
COC1=CC(=O)C=C(OC)C1=O	D3 antag -121
O=C(Cn1cncn1)c1ccc(Cl)cc1	D3 antag -80
C/C(=N\NC(=O)C1(C)CC1(Br)Br)c1cccc(NC(=O)c2ccc(C)o2)c1 (configuration not stated)	D3 ag 37
COc1ccccc1N1CCN(CC(O)c2ccc3cc[nH]c3c2)CC1 (configuration not stated)	D3 antag -82
O=C(/C=C/c1ccccc1)c1ccccc1	Glioma ERSR ind inconclusive
CCCc1nc2oc3c(NCCCN(C)C)ncnc3c2c2c1CCCC2	none
Cc1cc(F)ccc1NC(=O)c1csc2c1CCC(C)C2 (configuration not stated)	none (no result: D3 antag)
O=C(C1CCCCC1)N1CCCC(c2nc3c(nnn3Cc3ccccc3)c(=O)[nH]2)C1 (configuration not stated)	D3 antag -108
COc1ccc(Nc2ncnc3c2cnn3-c2ccc(C)cc2)cc1Cl	none (no result: D3 antag)
CC(C)c1ccc(NC(=O)[C@H](NC(=O)[C@@H]2Cc3ccccc3CN2)c2ccccc2)cc1	D3 antag -98
CC(C)N=c1scc(-c2ccco2)n1/N=C/c1ccc(O)c(O)c1	Nrf2 ARE act inconclusive, Glioma ERSR ind inconclusive
CCOC(=O)c1cc(OC(=O)c2ccc(C)cc2)n(-c2ccccc2)n1	none (no result: D3 antag)
COc1ccccc1NC(=O)CN(C)S(=O)(=O)c1cccc2cccnc12	none
COc1cc(-c2cnc3ccccc3c2)cc2c1OCCN(S(=O)(=O)C[C@]13CC[C@H](CC1=O)C3(C)C)C2	none (no result: D3 ag, D3 antag, Nrf2 ARE act)
Cc1ccc(NC(=O)CSc2nn(-c3ccccc3)c(=S)s2)cc1S(=O)(=O)N(C)C	D3 antag -62.8
Cc1c(NC(=O)CN2CCN(C(c3ccccc3)c3ccccc3)CC2)c(=O)n(-c2ccccc2)n1C	none
O=C(c1ccccc1)N1CCCC(c2nc3c(nnn3Cc3ccccc3)c(=O)[nH]2)C1 (configuration not stated)	D3 antag inconclusive
CSc1ncccc1C(=O)NCC1Cc2cc(-c3cnccn3)cc(Cl)c2O1 (configuration not stated)	none (no result: D3 ag, D3 antag, Nrf2 ARE act)
O=[N+]([O-])c1ccc(N/N=C/c2cn(Cc3ccc(F)cc3)c3ccccc23)nc1	D3 antag -54
COc1ccc(Oc2cc(C)c3ccccc3n2)cc1	D3 ag 30
Cc1cc(/C=N/N2CCN(C)CC2)c(C)n1-c1ccccc1F	D3 antag -70.7
CCN1CCN(c2oc(COc3ccc(-c4ccccc4)cc3)nc2C#N)CC1	D3 antag -80.3
Cc1ccc(C)c(N2CCN(CCCNC(=O)Cn3cc4c(n3)CCCCC4)CC2)c1	D3 antag -96
COc1ccccc1C(=O)Nc1ccccn1	Nrf2 ARE act 11.2µM
O=C(CSc1nn(-c2ccccc2)c(=S)s1)Nn1cnnc1	D3 antag -84.9
Cc1cc(C(=O)Nc2ccc3c(c2)OCCO3)ccc1[N+](=O)[O-]	D3 antag -62.5
CCC1(C2CCN(C(=O)c3ccc4ccccc4c3)CC2)NC(=O)N(CCc2scnc2C)C1=O (configuration not stated)	none (no result: D3 ag, D3 antag, Nrf2 ARE act)
O=[N+]([O-])c1cccc(C2NCC(c3ccccc3Cl)c3c2[nH]c2ccccc32)c1 (configuration not stated)	D3 antag -64.1
Cc1ccc(CN2CCN(Cc3ccc4c(c3)OCCO4)CC2CCO)cc1 (configuration not stated)	D3 antag -55
O=C(Nc1ccncc1)c1cc(-c2cccc(Br)c2)nc2ccccc12	D3 ag 31
COc1cccc(-c2oc3c(c2C(=O)OCCN2CCCCC2)C(O)CCC3)c1 (configuration not stated)	D3 antag -55 (no result: Glioma ERSR ind)
O=C1CC(N2CCN(C/C=C/c3ccccc3)CC2)C(=O)N1Cc1cccs1 (configuration not stated)	D3 antag -63
CCOC(=O)C1(C)CCN1C(=O)c1cccc(Cl)c1 (configuration not stated)	D3 ag 48
Cc1cccnc1-c1cccc2c1OC(CNC(=O)Cc1c(C)noc1C)C2 (configuration not stated)	none (no result: D3 ag, D3 antag, Nrf2 ARE act)
CCOC(=O)CSc1nc2sc3c(c2c(=O)n1-c1ccccc1)CC(C(C)C)OC3 (configuration not stated)	none (no result: D3 antag)
c1ccc2[nH]c(NCCCc3cnc[nH]3)nc2c1	none (no result: D3 ag, D3 antag, Nrf2 ARE act)
Fc1ccc2cnc(-c3ccccc3)c(-c3cccc(C(F)(F)F)c3)c2c1	D3 antag -64
Cc1ccccc1OCC(=O)Nc1cc(C)c(O)c(-c2nc3ccccc3o2)c1	none (no result: D3 ag, D3 antag, Nrf2 ARE act)
O=C(CCNS(=O)(=O)c1ccc2c(c1)CCN2C(=O)C1CC1)Nc1ccc(Cl)cc1	none (no result: D3 antag)
O=C(Nc1ccc(OC(F)F)cc1)c1nc(SCc2ccccc2F)ncc1Cl	none (no result: D3 ag, D3 antag, Nrf2 ARE act)
COc1cc(C2=Nc3ccc(Br)cc3C(c3ccccc3)N2CC(=O)NN)cc(OC)c1OC (configuration not stated)	D3 antag -51
CC(=O)c1c(N2CCN(c3ccccc3)CC2)nc(=S)n(-c2ccccc2)c1C	D3 antag -53
COc1ccc(NC(=O)c2ccco2)cc1NC(=O)c1cc(Cl)ccc1OC	none (no result: D3 antag)
CCOC(=O)C1(Cc2ccccc2)CCN(Cc2cnn(-c3ccccc3)c2)CC1	D3 antag -62.8
CCc1nc2c(OCCC3CCCCC3)cccn2c1N(C=O)Cc1ccc(OC)cc1	D3 antag -77
COC(=O)CC1=C(C(=O)OC)C(c2cccs2)C(C#N)=C(N)O1 (configuration not stated)	D3 antag -77
O=c1nc(-c2ccccc2)c2cc(SC(F)F)ccc2[nH]1	D3 ag 36
N#Cc1ccc(-c2nc3ccc(Cl)cn3c2Cc2cccc(Cl)c2)cc1	none
COc1ccc(-n2ncc(C(=O)Nc3ccc4c(c3)OCO4)c2C2CCN(C(=O)OC(C)(C)C)CC2)cc1	none (no result: D3 antag)

Screening data deposited in PubChem by National Center for Advancing Translational Sciences (NCATS).
